# Results from the supplement of paper PMC12645437, “Orthogonal IMiD-Degron Pairs Induce Selective Protein Degradation in Cells” (ACS Chemical Biology, 2025).
# Whole data set: some 8,300 sequences, median “log2 fold change of degron read counts, EGFP-low vs EGFP+ sorted cells (limma voom), compound-induced degradation” near -1.1, cut for the highest 2% near 3.2. The full list was thinned out, with the highest values kept by preference.
# Molecular target: T1, CRBN, Q96SW2
# T1 chain: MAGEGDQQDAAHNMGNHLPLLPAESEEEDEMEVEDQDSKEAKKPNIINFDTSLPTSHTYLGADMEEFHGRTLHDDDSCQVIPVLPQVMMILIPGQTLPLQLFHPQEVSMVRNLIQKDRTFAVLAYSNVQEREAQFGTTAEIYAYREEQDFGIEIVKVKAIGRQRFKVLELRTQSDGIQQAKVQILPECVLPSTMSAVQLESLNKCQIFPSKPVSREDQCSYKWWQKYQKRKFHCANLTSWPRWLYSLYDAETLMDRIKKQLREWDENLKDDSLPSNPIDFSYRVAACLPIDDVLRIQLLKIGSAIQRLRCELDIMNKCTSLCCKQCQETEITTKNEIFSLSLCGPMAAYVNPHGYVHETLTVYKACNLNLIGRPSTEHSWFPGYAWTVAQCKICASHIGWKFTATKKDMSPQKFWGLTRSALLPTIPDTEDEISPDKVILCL
# Assay: log2 fold change of degron read counts, EGFP-low vs EGFP+ sorted cells (limma voom), compound-induced degradation; higher = more compound-induced degradation of the degron-EGFP fusion; degrons are variants of IKZF1/3 zinc finger 2; compound dose not given here
# Settings: Jurkat, 18 h
# [1] = compound: compound 19 (5-tert-butyl-thalidomide)
# [2] = compound: compound 22 (5-morpholino-thalidomide)
# [3] = compound: compound 33 (diphenyl IMiD analogue)
# 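Note: pooled lentiviral library of zinc finger degron-EGFP fusions in mCherry-positive Jurkat cells, FACS-sorted after compound exposure, with degron abundance counted by next-generation sequencing.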
sequence,measurement,setting,value
"FMCPQCGAEFTQKGNLLRHIKL [46F_47M_49P_50Q_52G_53A_54E_55F_67L_, Q9UKT9]",log2 fold change of degron read counts,[1],-2.82
same,log2 fold change of degron read counts,[2],-2.55
same,log2 fold change of degron read counts,[3],0.714
same,log2 fold change of degron read counts,compound: thalidomide,-1.49
"FACEICGHVFTQKGNLLRHIKL [46F_47A_49E_50I_52G_53H_54V_55F_67L_, Q9UKT9]",log2 fold change of degron read counts,[1],-2.8
same,log2 fold change of degron read counts,[2],-3.22
same,log2 fold change of degron read counts,[3],-3.16
same,log2 fold change of degron read counts,compound: thalidomide,-2.72
"FKCPVCGAYFTQKGNLLRHIKL [46F_47K_49P_50V_52G_53A_54Y_55F_67L_, Q9UKT9]",log2 fold change of degron read counts,[1],-2.09
same,log2 fold change of degron read counts,[2],-2.57
same,log2 fold change of degron read counts,[3],-2.35
same,log2 fold change of degron read counts,compound: thalidomide,-1.29
"FDCDVCGADFTQKGNLLRHIKL [46F_47D_49D_50V_52G_53A_54D_55F_67L_, Q9UKT9]",log2 fold change of degron read counts,[1],-3.06
same,log2 fold change of degron read counts,[2],-3.05
same,log2 fold change of degron read counts,[3],-2.88
same,log2 fold change of degron read counts,compound: thalidomide,-2.92
"FGCDVCGAVFTQKGNLLRHIKL [46F_47G_49D_50V_52G_53A_54V_55F_67L_, Q9UKT9]",log2 fold change of degron read counts,[1],-0.0514
same,log2 fold change of degron read counts,[2],-0.272
same,log2 fold change of degron read counts,[3],0.863
same,log2 fold change of degron read counts,compound: thalidomide,-1.24
"FICNQCGADFTQKGNLLRHIKL [46F_47I_49N_50Q_52G_53A_54D_55F_67L_, Q9UKT9]",log2 fold change of degron read counts,[1],-3.68
same,log2 fold change of degron read counts,[2],-3.02
same,log2 fold change of degron read counts,[3],-3.36
same,log2 fold change of degron read counts,compound: thalidomide,-3.07
"FNCEVCGAKFTQKGNLLRHIKL [46F_47N_49E_50V_52G_53A_54K_55F_67L_, Q9UKT9]",log2 fold change of degron read counts,[1],1.99
same,log2 fold change of degron read counts,[2],0.318
same,log2 fold change of degron read counts,[3],-2.12
same,log2 fold change of degron read counts,compound: thalidomide,0.139
"FCCEVCGAKFTQKGNLLRHIKL [46F_47C_49E_50V_52G_53A_54K_55F_67L_, Q9UKT9]",log2 fold change of degron read counts,[1],3.23
same,log2 fold change of degron read counts,[2],2.43
same,log2 fold change of degron read counts,[3],-0.571
same,log2 fold change of degron read counts,compound: thalidomide,2.71
"FVCEVCGAKFTQKGNLLRHIKL [46F_47V_49E_50V_52G_53A_54K_55F_67L_, Q9UKT9]",log2 fold change of degron read counts,[1],0.611
same,log2 fold change of degron read counts,[2],1.89
same,log2 fold change of degron read counts,[3],0.0419
same,log2 fold change of degron read counts,compound: thalidomide,2.73
"FHCEVCGAKFTQKGNLLRHIKL [46F_47H_49E_50V_52G_53A_54K_55F_67L_, Q9UKT9]",log2 fold change of degron read counts,[1],2.92
same,log2 fold change of degron read counts,[2],1.93
same,log2 fold change of degron read counts,[3],-0.596
same,log2 fold change of degron read counts,compound: thalidomide,0.387
"FFCEVCGAKFTQKGNLLRHIKL [46F_47F_49E_50V_52G_53A_54K_55F_67L_, Q9UKT9]",log2 fold change of degron read counts,[1],3.53
same,log2 fold change of degron read counts,[2],3.42
same,log2 fold change of degron read counts,[3],1.26
same,log2 fold change of degron read counts,compound: thalidomide,1.64
"FYCEVCGAKFTQKGNLLRHIKL [46F_47Y_49E_50V_52G_53A_54K_55F_67L_, Q9UKT9]",log2 fold change of degron read counts,[1],3.48
same,log2 fold change of degron read counts,[2],3.66
same,log2 fold change of degron read counts,[3],1.65
same,log2 fold change of degron read counts,compound: thalidomide,1.54
"FNCSVCGHVFTQKGNLLRHIKL [46F_47N_49S_50V_52G_53H_54V_55F_67L_, Q9UKT9]",log2 fold change of degron read counts,[1],-2.33
same,log2 fold change of degron read counts,[2],-2.79
same,log2 fold change of degron read counts,[3],-2.91
same,log2 fold change of degron read counts,compound: thalidomide,-2.16
"FGCDICGALFTQKGNLLRHIKL [46F_47G_49D_50I_52G_53A_54L_55F_67L_, Q9UKT9]",log2 fold change of degron read counts,[1],0.711
same,log2 fold change of degron read counts,[2],-0.455
same,log2 fold change of degron read counts,[3],0.626
same,log2 fold change of degron read counts,compound: thalidomide,-1.25
"FECPICGREFTQKGNLLRHIKL [46F_47E_49P_50I_52G_53R_54E_55F_67L_, Q9UKT9]",log2 fold change of degron read counts,[1],-3.21
same,log2 fold change of degron read counts,[2],-2.49
same,log2 fold change of degron read counts,[3],-0.551
same,log2 fold change of degron read counts,compound: thalidomide,0.22
"FFCDVCGAMFTQKGNLLRHIKL [46F_47F_49D_50V_52G_53A_54M_55F_67L_, Q9UKT9]",log2 fold change of degron read counts,[1],1.26
same,log2 fold change of degron read counts,[2],0.949
same,log2 fold change of degron read counts,[3],-0.289
same,log2 fold change of degron read counts,compound: thalidomide,-2.16
"LCCPICGFECTQKGNLLRHIKL [46L_47C_49P_50I_52G_53F_54E_55C_67L_, Q9UKT9]",log2 fold change of degron read counts,[1],0.863
same,log2 fold change of degron read counts,[2],1.38
same,log2 fold change of degron read counts,[3],1.36
same,log2 fold change of degron read counts,compound: thalidomide,2.2
"LNCEICGFCCTQKGNLLRHIKL [46L_47N_49E_50I_52G_53F_54C_55C_67L_, Q9UKT9]",log2 fold change of degron read counts,[1],0.295
same,log2 fold change of degron read counts,[2],-0.862
same,log2 fold change of degron read counts,[3],-1.01
same,log2 fold change of degron read counts,compound: thalidomide,-0.716
"LWCEICGFCCTQKGNLLRHIKL [46L_47W_49E_50I_52G_53F_54C_55C_67L_, Q9UKT9]",log2 fold change of degron read counts,[1],2.9
same,log2 fold change of degron read counts,[2],3.31
same,log2 fold change of degron read counts,[3],2.14
same,log2 fold change of degron read counts,compound: thalidomide,0.752
"LDCEICGFCCTQKGNLLRHIKL [46L_47D_49E_50I_52G_53F_54C_55C_67L_, Q9UKT9]",log2 fold change of degron read counts,[1],-1.71
same,log2 fold change of degron read counts,[2],-2.74
same,log2 fold change of degron read counts,[3],-1.75
same,log2 fold change of degron read counts,compound: thalidomide,-1.36
"LYCEICGFCCTQKGNLLRHIKL [46L_47Y_49E_50I_52G_53F_54C_55C_67L_, Q9UKT9]",log2 fold change of degron read counts,[1],3.35
same,log2 fold change of degron read counts,[2],3.28
same,log2 fold change of degron read counts,[3],3.07
same,log2 fold change of degron read counts,compound: thalidomide,1.36
"LACEICGFCCTQKGNLLRHIKL [46L_47A_49E_50I_52G_53F_54C_55C_67L_, Q9UKT9]",log2 fold change of degron read counts,[1],2.01
same,log2 fold change of degron read counts,[2],0.96
same,log2 fold change of degron read counts,[3],-0.0283
same,log2 fold change of degron read counts,compound: thalidomide,-0.106
"LFCEICGFCCTQKGNLLRHIKL [46L_47F_49E_50I_52G_53F_54C_55C_67L_, Q9UKT9]",log2 fold change of degron read counts,[1],3.37
same,log2 fold change of degron read counts,[2],3.39
same,log2 fold change of degron read counts,[3],2.01
same,log2 fold change of degron read counts,compound: thalidomide,1.32
"LVCEICGFCCTQKGNLLRHIKL [46L_47V_49E_50I_52G_53F_54C_55C_67L_, Q9UKT9]",log2 fold change of degron read counts,[1],1.06
same,log2 fold change of degron read counts,[2],1.69
same,log2 fold change of degron read counts,[3],1.86
same,log2 fold change of degron read counts,compound: thalidomide,2.44
"LSCEICGFCCTQKGNLLRHIKL [46L_47S_49E_50I_52G_53F_54C_55C_67L_, Q9UKT9]",log2 fold change of degron read counts,[1],1.68
same,log2 fold change of degron read counts,[2],1.58
same,log2 fold change of degron read counts,[3],0.957
same,log2 fold change of degron read counts,compound: thalidomide,0.73
"LCCEICGFCCTQKGNLLRHIKL [46L_47C_49E_50I_52G_53F_54C_55C_67L_, Q9UKT9]",log2 fold change of degron read counts,[1],0.944
same,log2 fold change of degron read counts,[2],0.646
same,log2 fold change of degron read counts,[3],1.13
same,log2 fold change of degron read counts,compound: thalidomide,1.21
"FNCNICGACFTQKGNLLRHIKL [46F_47N_49N_50I_52G_53A_54C_55F_67L_, Q9UKT9]",log2 fold change of degron read counts,[1],0.853
same,log2 fold change of degron read counts,[2],-0.00319
same,log2 fold change of degron read counts,[3],0.551
same,log2 fold change of degron read counts,compound: thalidomide,-0.352
"FTCSVCGHAFTQKGNLLRHIKL [46F_47T_49S_50V_52G_53H_54A_55F_67L_, Q9UKT9]",log2 fold change of degron read counts,[1],-2.6
same,log2 fold change of degron read counts,[2],-3.26
same,log2 fold change of degron read counts,[3],-2.56
same,log2 fold change of degron read counts,compound: thalidomide,-2.32
